Consider 40 compounds from PubChem BioAssay (NCATS).

Results filed as inconclusive are left out. Calls of active or inactive are those of the source. Calls come from the whole dose curve; as a rule, active = well fitted inhibition curve with a large enough effect; inconclusive = small, poorly fitted or top-dose-only effect; inactive = flat fitted curve, though single readings scatter.
Potency is the fitted concentration of half-maximal effect.

The assay has as its system CP203. As to the kind of experiment: qHTS profiling for inhibitors of Plasmodium falciparum proliferation (AID 504749).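 For activity, negative = inhibition: 0% = DMSO vehicle and full inhibition = artemisinin control.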 Note: nearly all actives have a fitted effect of over 60% in size. To be noted: P. falciparum in erythrocytes, SYBR Green DNA, 72 h; series mostly up to 28.7 µM; activity, negative = inhibition: at the top concentration. The source says:
NIH National Institute of Allergy and Infectious Diseases [NIAID] NIH Chemical Genomics Center [NCGC] MLPCN Grant: None Assay Provider: Xinzhuan Su, NIAID NCGC Assay Overview: Plasmodium falciparum is a virulent malarial parasite that kills 1-2 million people worldwide each year. Transmitted by mosquitoes, the sporozoite form of the parasite enters the blood stream to infect hepatocytes, where they become merozoites that infect red blood cells (erythrocytes). Within erythrocytes, merozoites begin a […] cycle of growth and division, after which the parasite is released to infect new red blood cells. Gametocytes, which form within erythrocytes as well, circulate in the bloodstream and are ingested by the mosquito, thereby completing the life cycle. To profile malarial isolates for differential chemical responses and to identify inhibitors of malarial growth, an assay that measures P. falciparum growth and replication within erythrocytes was employed. This assay uses a DNA binding fluorescent dye (SYBR Green) to detect parasite DNA following cell lysis. Because mature erythrocytes lack DNA, only Plasmodium-derived DNA is detected.
NCGC Assay Protocol Summary: The SYBR Green viability assay was adapted from a method described previously (Plouffe et al., 2008). For screening 3 ul culture medium was dispensed into 1536 well black clear bottom plates (Aurora Biotechnologies) using a Multidrop Combi (Thermo Fisher Scientific Inc.), 23 nL compounds in DMSO were added by a pin tool (Kalypsys), and 5 ul of erythrocytes infected with P. falciparum (0.3% parasitemia, 2.5% hematocrit final concentration) were added. The plates were incubated at 37 C in a humidified incubator in 5% CO2 for 72 h, and 2 ul lysis buffer (20 mM Tris HCl, 10 mM EDTA, 0.16% saponin, 1.6% triton X, 10X SYBR Green I supplied as 10,000X […] by Invitrogen) was added to each well. The plates were mixed for 25 sec with gentle shaking and incubated overnight at room temperature in the dark. The following morning, fluorescence intensity at 485(14) nm excitation and 535(25) nm emission wavelengths was measured on an EnVision (Perkin Elmer) plate reader. Plate reads were normalized relative to the control inhibitor (0.29 uM artemisinin) and vehicle (DMSO) wells present on each plate and then corrected by an algorithm using vehicle-only control plates at the beginning and end of the compound plate stack.
Background: Quantitative high-throughput screening tests each substance at several concentrations.
For the compound `Cc1cccc(C)c1OCC(=O)N[C@@H](Cc1ccccc1)[C@@H](O)C[C@H](Cc1ccccc1)NC(=O)[C@H](C(C)C)N1CCCNC1=O`, the Potency was 6.01 µM (active).

Regarding `CC1(C)CCC(C)(C)c2cc(NC(=O)c3ccc(C(=O)O)cc3)ccc21`, the “activity, negative = inhibition” value is -13.3% (inactive).

With `COc1ccc2cc([C@H](C)C(=O)O)ccc2c1`, the “activity, negative = inhibition” value is 0.461% [at 12.8 µM] (inactive).

Consider `CCCCN(CCCC)CCC(O)c1cc2c(Cl)cc(Cl)cc2c2cc(C(F)(F)F)ccc12` (stereo not given), for which the Potency is 0.0228 µM (active).

Consider `O=C1c2ccccc2-c2n[nH]c3cccc1c23`, for which the “activity, negative = inhibition” value is -4.22% (inactive).

Consider `O=C(O)c1cc(=O)c2c(OCC(O)COc3cccc4oc(C(=O)O)cc(=O)c34)cccc2o1`, for which the “activity, negative = inhibition” value is -0.398% (inactive).

In the case of `Nc1cccc2c1CN(C1CCC(=O)NC1=O)C2=O` (stereo not given), the “activity, negative = inhibition” value is -2.96% (inactive).

As for `CNC[C@H](O)c1ccc(O)c(O)c1`, the “activity, negative = inhibition” value is 2.69% (inactive).

In the case of `COCCCOc1ccnc(CS(=O)c2nc3ccccc3[nH]2)c1C` (stereo not given), the “activity, negative = inhibition” value was -19.7% (inactive).

Take `Cc1ncc([N+](=O)[O-])n1CC(C)O` (stereo not given): the “activity, negative = inhibition” value is -13.1% (inactive).

Consider `CCC1=C(C)CN(C(=O)NCCc2ccc(S(=O)(=O)NC(=O)NC3CCC(C)CC3)cc2)C1=O` (stereo not given), for which the “activity, negative = inhibition” value is 1.16% (inactive).

As for `CS(=O)(=O)OCCCCOS(C)(=O)=O`, the “activity, negative = inhibition” value was -21.9% (inactive).

Turning to `Cc1nc2n(c(=O)c1CCN1CCC(c3noc4cc(F)ccc34)CC1)CCCC2`, the “activity, negative = inhibition” value was -0.908% (inactive).

As for `O=C(O)c1cccnc1Nc1cccc(C(F)(F)F)c1`, the “activity, negative = inhibition” value is 0.569% (inactive).

Consider `CN(C)C(=O)COC(=O)Cc1ccc(OC(=O)c2ccc(N=C(N)N)cc2)cc1`, for which the “activity, negative = inhibition” value was -14.4% (inactive).

With `CC(S)C(=O)NCC(=O)O` (stereo not given), the “activity, negative = inhibition” value is 2.16% (inactive).

Regarding `CC(C)(S)[C@@H](N)C(=O)O`, the “activity, negative = inhibition” value was -18.3% (inactive).

Take `Nc1ccn([C@@H]2O[C@H](CO)[C@@H](O)C2O)c(=O)n1` (stereo not given in full): the “activity, negative = inhibition” value is 0.842% (inactive).

Take `Cc1cc(C2CCCCC2)n(O)c(=O)c1`: the Potency was 6.42 µM (active).

Consider `Clc1ccc(C(Cn2ccnc2)OCc2ccsc2Cl)c(Cl)c1` (stereo not given), for which the Potency is 4.78 µM (active).

Take `C[C@H](Cn1cnc2c(N)ncnc21)OCP(=O)(O)O`: the “activity, negative = inhibition” value was 0.157% (inactive).

For the compound `Cn1c(NCCN(CCO)CCCc2ccc([N+](=O)[O-])cc2)cc(=O)n(C)c1=O`, the “activity, negative = inhibition” value is 1.13% (inactive).

Turning to `CC(C)[C@H](N)C(=O)OCCOCn1cnc2c(=O)[nH]c(N)nc21`, the “activity, negative = inhibition” value is 8.27% (inactive).

Consider `C[Se]CCC(N)C(=O)O` (stereo not given), for which the “activity, negative = inhibition” value is 1.92% (inactive).

In the case of `O=C1CCc2ccc(OCCCCN3CCN(c4cccc(Cl)c4Cl)CC3)cc2N1`, the “activity, negative = inhibition” value is 9.51% (inactive).

Regarding `CCC(C)(Oc1ccc(C2(c3ccc(OC(C)(CC)C(=O)O)cc3)CCCCC2)cc1)C(=O)O` (stereo not given), the “activity, negative = inhibition” value was -3.11% (inactive).

On to `CCCOc1ccc2nc(NC(=O)OC)[nH]c2c1`, for which the “activity, negative = inhibition” value is -0.655% (inactive).

For the compound `N=C(N=C(N)N)N1CCOCC1`, the “activity, negative = inhibition” value was -1.63% [at 12.8 µM] (inactive).

Turning to `CCCCC(CC)COC(=O)C(C#N)=C(c1ccccc1)c1ccccc1` (stereo not given), the “activity, negative = inhibition” value was -21.2% (inactive).

Turning to `CC1(C)NC(=O)N(c2ccc([N+](=O)[O-])c(C(F)(F)F)c2)C1=O`, the “activity, negative = inhibition” value is -0.275% (inactive).

Take `O=C(CS(=O)Cc1ccco1)NCC=CCOc1cc(CN2CCCCC2)ccn1` (stereo not given): the “activity, negative = inhibition” value is -1.54% (inactive).

With `CCCCCCCCCCCCCCCCCCCCCCO`, the “activity, negative = inhibition” value was -0.486% (inactive).

`CCc1nc(N)nc(N)c1-c1ccc(Cl)cc1`: the “activity, negative = inhibition” value was -15.1% (inactive).

Consider `Cc1c(OCC(F)(F)F)ccnc1CS(=O)c1nc2ccccc2[nH]1` (stereo not given), for which the “activity, negative = inhibition” value is -6.34% (inactive).

As for `C=C(c1ccc(C(=O)O)cc1)c1cc2c(cc1C)C(C)(C)CCC2(C)C`, the “activity, negative = inhibition” value was 0.335% (inactive).

For `CC(C)c1ccc2oc3nc(N)c(C(=O)O)cc3c(=O)c2c1`, the “activity, negative = inhibition” value was -1.49% (inactive).

Turning to `CNC[C@@H](O)[C@@H](O)[C@H](O)[C@H](O)CO`, the “activity, negative = inhibition” value was 2.16% (inactive).

With `O=C(O)CCNC(=O)c1ccc(N=Nc2ccc(O)c(C(=O)O)c2)cc1`, the “activity, negative = inhibition” value was -2.56% (inactive).

`CN(C)c1ccc2nc3ccc(=[N+](C)C)cc-3sc2c1`: the Potency is 0.0338 µM (active).

`CCN(CCO)CCCC(C)Nc1ccnc2cc(Cl)ccc12` (stereo not given): the “activity, negative = inhibition” value is -7.86% (inactive).
